Experiment in all cases: NCI-60 one-dose screen, 48 h (100 = growth as untreated, 0 = no growth, -100 = all killed)
What all share (conditions): 10 µM

The test system of experiment [1] is DU-145 prostate.
For experiment [2], the system named is K-562 leukemia.
Experiment [3] concerns MALME-3M melanoma.
For experiment [4], the system named is MDA-MB-231 breast.
Experiment [5] relates to RXF 393 renal.
Experiment [6] concerns SF-268 CNS.
Experiment [7] concerns SF-295 CNS.
The subject of experiment [8] is SF-539 CNS.
Experiment [9] deals with UACC-257 melanoma.
The subject of experiment [10] is M14 melanoma.

13 molecules from PubChem BioAssay (NCI) can be followed below.

Each structure is given as a SMILES string. Values joined by “and” are separate entries in the source; they are usually repeats but may differ in a detail not shown here. Equal values may be shown once. This is part of a sample that, as a whole, favours compounds with a hit. Of some 83,000 tested, about 20% had one in any assay.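 The test compound was applied at a single concentration to cells in 96-well plates for 48 hours, and percent growth was recorded.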 Active and inactive are the calls of the source. Rule for the calls: active = growth percent below 10; inactive = the rest.

Consider `C/C1=C\[C@H](C)C[C@H](C)OC(=O)C[C@H](c2ccc(O)cc2)NC(=O)[C@@H](Cc2c(Br)[nH]c3ccccc23)N(C)C(=O)[C@H](C)NC(=O)[C@@H](C)C1`, for which the growth in experiment [1] is -15.6% (active); in [2], 0.288% (active); in [3], -65% (active); in experiment [4], -33.2% (active); in experiment [5] it was -49.2% (active); in experiment [6] it was -30.3% (active). Also, the growth is -61.2% (active) in experiment [7], -36.8% (active) in experiment [8], 0.643% (active) in experiment [9] and -71.2% (active) in experiment [10].
With `C[C@]12CC[C@H]3[C@@H](CCC4=CC(=O)CC[C@@H]43)[C@@H]1CC[C@@H]2OC(=O)N(CCCl)N=O`, the growth in experiment [1] is 1.81% (active); in experiment [2], 29.5% (inactive); in experiment [3], 91.7% (inactive); in [4] it was 76.3% (inactive); in experiment [5], 69.9% (inactive); in experiment [6], 23.7% (inactive). The growth in experiment [7] was 12.3% (inactive); in experiment [8], -0.439% (active); in experiment [9], 84.4% (inactive); in experiment [10], 49% (inactive).
With `O=[N+]([O-])/C=C/c1ccc(Cl)cc1[N+](=O)[O-]`, the growth in experiment [1] was 75.2% (inactive); in experiment [2] it was 9.32% (active); in experiment [3], 96.3% (inactive); in experiment [4], 58.2% (inactive); in experiment [5], -94.7% (active); in [6], 59.1% (inactive). In addition, the growth is 91.6% (inactive) in [7], -35.3% (active) in [8], 89.3% (inactive) in [9] and 55.3% (inactive) in experiment [10].
`NC(Cc1ccccc1)c1ccccc1` (stereo not given): the growth in experiment [1] was 117% (inactive) and 120% (inactive); in [2], 108% (inactive) and 94.4% (inactive); in experiment [3], 106% (inactive) and 109% (inactive); in experiment [4], 102% (inactive) and 95% (inactive); in [5], 105% (inactive) and 109% (inactive); in experiment [6], 106% (inactive) and 103% (inactive). The growth was 102% (inactive) and 104% (inactive) in experiment [7]; 103% (inactive) and 97.2% (inactive) in experiment [8]; 106% (inactive) and 95.4% (inactive) in experiment [9]; 95.1% (inactive) and 94% (inactive) in experiment [10].
`C/C(=C\c1ccc(Cl)c(Cl)c1)[N+](=O)[O-]`: the growth in [1] is 8.46% (active) and 104% (inactive); in [2], 0.843% (active) and 78.6% (inactive); in [3] it was -55.4% (active) and 105% (inactive); in experiment [4], -26.3% (active) and 101% (inactive); in [5] it was -91.7% (active) and 100% (inactive); in experiment [6], -19.1% (active) and 102% (inactive). Further, the growth was 94.5% (inactive) in experiment [7]; 96.3% (inactive) and 100% (inactive) in experiment [8]; -88.8% (active) in experiment [9]; -86.8% (active) and 95% (inactive) in experiment [10].
Consider `CC(C)c1cc([N+](=O)[O-])cc([N+](=O)[O-])c1O`, for which the growth in [1] was 110% (inactive); in experiment [2] it was 119% (inactive); in experiment [3], 137% (inactive); in experiment [4], 99.7% (inactive); in [5], 102% (inactive); in [6] it was 102% (inactive). Also, the growth in experiment [7] was 99% (inactive); in experiment [8], 101% (inactive); in experiment [9], 115% (inactive); in experiment [10], 99.7% (inactive).
With `NNc1ccccc1`, the growth in [1] was 98.4% (inactive); in experiment [2] it was 19.5% (inactive); in experiment [3], 118% (inactive); in [4] it was 89.8% (inactive); in experiment [5] it was 123% (inactive); in experiment [6], 82.6% (inactive). Also, the growth in [7] is 80.5% (inactive); in [8] it was 99.3% (inactive); in experiment [9] it was 107% (inactive); in [10] it was 46.6% (inactive).
Take `COC12C(COC(N)=O)C3=C(C(=O)C(C)=C(N)C3=O)N1CC1C2N1C` (stereo not given): the growth is -3.38% (active) in experiment [1]; 50.1% (inactive) in [2]; 31.4% (inactive) in [3]; 93.9% (inactive) in [4]; 46% (inactive) in [5]; 45.8% (inactive) in experiment [6]. The growth in experiment [7] was 17.3% (inactive); in [8] it was 19.8% (inactive); in experiment [9] it was 16.6% (inactive); in experiment [10] it was 28.4% (inactive).
As for `CC[C@@]1(O)C[C@H](OC2CC(N(C)C)C(O)C(C)O2)c2c(cc3c(c2O)C(=O)c2c(O)ccc(O)c2C3=O)[C@H]1C(=O)OC` (stereo not given in full), the growth in experiment [1] is -77.8% (active); in experiment [2], -73.7% (active); in [3] it was -87.4% (active); in experiment [4], -70.9% (active); in [5], -66.3% (active); in experiment [6] it was -61% (active). In addition, the growth was -81.5% (active) in [7], -88.5% (active) in experiment [8], -67.7% (active) in experiment [9] and -93.1% (active) in experiment [10].
With `CC1CCC2(OC1)OC1C(O)C3C4CCC5CC(OC6OC(CO)C(OC7OC(CO)C(O)C(OC8OCC(O)C(O)C8O)C7OC7OC(CO)C(O)C(OC8OC(CO)C(O)C(O)C8O)C7O)C(O)C6O)C(O)CC5(C)C4CCC3(C)C1C2C` (stereo not given), the growth in experiment [1] is -100% (active); in experiment [2], -100% (active); in experiment [3] it was 14.8% (inactive); in [4], -70.2% (active); in experiment [5], -71.6% (active); in [6] it was -39.7% (active). The growth is -77.9% (active) in [7], -53.3% (active) in experiment [8], -85.7% (active) in [9] and 62.9% (inactive) in experiment [10].
`CN(CCCl)c1ccc(/C=C/C2=[N+](C)c3ccccc3C2(C)C)cc1`: the growth was 28.9% (inactive) in experiment [1]; 26.9% (inactive) in experiment [2]; 23.5% (inactive) in [3]; 21.1% (inactive) in [4]; 82.3% (inactive) in [5]; 31.8% (inactive) in experiment [6]. Further, the growth was 45.5% (inactive) in [7], 14.4% (inactive) in [8], 30.8% (inactive) in experiment [9] and 37.4% (inactive) in experiment [10].
With `O=[N+]([O-])c1ccc(N2CCOCC2)c2c1no[n+]2[O-]`, the growth in experiment [1] is 6.63% (active); in experiment [2], -29.6% (active); in experiment [3], -12.6% (active); in experiment [4], 34.3% (inactive); in experiment [5], -31.4% (active); in experiment [6], 4.58% (active). The growth in [7] was 20.5% (inactive); in [8] it was -22.3% (active); in [9], 41% (inactive); in experiment [10] it was 0.168% (active).
Take `C#CC1(O)CCC(C(C)(C)C)CC1` (stereo not given): the growth in experiment [1] is 114% (inactive); in experiment [2], 121% (inactive); in [3], 115% (inactive); in experiment [4], 119% (inactive); in experiment [5], 115% (inactive); in experiment [6] it was 103% (inactive). Further, the growth in experiment [7] was 97.7% (inactive); in experiment [8], 102% (inactive); in experiment [9], 97% (inactive); in [10], 108% (inactive).
